DRD3 agonist: agonists of human D3 dopamine receptor; D3R DiscoveRx beta-arrestin cells, luminescence, 90 min; max activation, %; actives 0.58% (n = 410,000); AID 652048; in the data active = max activation above about 30%; also: 0% is about no effect
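Cells at 1500/well, incubated overnight, then treated with pinned compounds (dopamine as control) for 90 min at 37 degrees C. DiscoveRx reagent added for 30 - 60 minutes at room temperature; luminescence read.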
D1 antag: blocks dopamine activation of the human D1 receptor; P21728; activity change, negative = inhibition, % at 10 µM; HEK293 TREx D1 cells, calcium flux, dopamine EC80; hits give low values; actives 3.2% (n = 360,000); in the data active = activity change below about -30%; also: % is scaled to controls: 0 for no effect and ±100 for the full control effect
Target sequence (P21728 whole entry, looked up): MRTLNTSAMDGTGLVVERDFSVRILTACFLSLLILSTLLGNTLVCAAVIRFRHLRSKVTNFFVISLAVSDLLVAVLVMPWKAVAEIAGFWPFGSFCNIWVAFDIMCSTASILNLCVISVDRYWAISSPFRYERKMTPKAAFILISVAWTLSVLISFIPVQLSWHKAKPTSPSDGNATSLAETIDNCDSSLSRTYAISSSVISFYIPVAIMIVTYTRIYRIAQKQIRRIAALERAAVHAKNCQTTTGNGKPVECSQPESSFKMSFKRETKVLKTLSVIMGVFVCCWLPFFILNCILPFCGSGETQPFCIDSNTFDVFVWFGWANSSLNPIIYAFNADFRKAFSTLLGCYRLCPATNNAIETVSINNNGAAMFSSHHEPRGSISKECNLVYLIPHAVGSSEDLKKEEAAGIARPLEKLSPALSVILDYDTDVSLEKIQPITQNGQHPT
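Allosteric or orthosteric antagonism assessed as attenuation of the calcium response to EC80 dopamine, added 180 s after compound, in induced HEK293 Trex D1 cells loaded with no-wash calcium dye.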
D1 ag: agonists of human D1 dopamine receptor; HEK293 T-REx D1 cells, calcium flux, agonist mode; activation, % at 2 µM; actives 1% (n = 360,000); in the data active = activation above about 30%; also: 0% is about no effect
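Inducible HEK293 T-REx D1 cells, force-coupled to calcium signalling, were plated at 4000 cells/well with tetracycline and held overnight at 30 C. After no-wash calcium dye loading, compound-evoked calcium rise over 180 s flagged agonists.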
D3 antag: blocks the human D3 dopamine receptor. P35462. D3R cells, DiscoveRx beta-arrestin luminescence, antagonist mode; hits give low values. max response, negative = inhibition, %. actives 2.5% (n = 360,000); in the data active = max response below about -50%; inconclusive = no clear call, values can overlap the other calls; also: % is scaled to controls: 0 for no effect and ±100 for the full control effect
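Cells plated overnight at 1500 cells/well, then exposed to library compounds with dopamine controls for 90 minutes at 37 degrees C. DiscoveRx reagent added for 30–60 minutes at room temperature; luminescence read, quantitative HTS format.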
D1 PAM: human D1 dopamine receptor positive modulation; actives 0.036% (n = 360,000); potentiation, % at 10 µM; HEK293 TREx D1 cells, calcium flux, dopamine EC20 potentiation; AID 504651; P21728; in the data active = potentiation above about 30%; also: 0% is about no effect
Numbers without * were called inactive; ? = inconclusive; . = no result given. Rows were chosen to be rich in hits. Some 6% of all compounds tested hit in one or more screens of this group.

SMILES	DRD3 agonist	D1 antag	D1 ag	D3 antag	D1 PAM
NS(=O)(=O)c1ccc(NC(=O)/C=C/c2ccc3c(c2)OCO3)cc1	-3	-48*	4	2	8
COc1ccc(C)c2sc(N(CCN(C)C)C(=O)c3ccc(S(=O)(=O)N(C)c4ccccc4)cc3)nc12	-3	.	.	3	.
COc1ccc(CCNC(c2ccc(F)cc2)c2nnc(-c3ccccc3Cl)o2)cc1OC (stereo not drawn)	5	3	7	.	-2
Nc1nc(-c2ccccc2)c(-c2ccccc2)s1	2	-7	0	0	0
COc1cc(OC)cc(C(=O)NNC(=O)CCC(=O)c2cccs2)c1	1	-8	1	-14	2
CCC(=S)/C=C1\Sc2ccccc2N1CCCS(=O)(=O)O	7	18	4	-63*	-2
COC(=O)Cn1c(CN(C)Cc2ccccc2)nc2c1c(=O)n(C)c(=O)n2C	3	0	1	18	4
O=C(NCc1ccccc1F)Nc1nnc([C@H]2C[C@H](O)[C@@H](CO)O2)s1	-8	.	.	-23	.
CCNc1ccc(C(=O)OCC(=O)NC(=O)NCC(C)C)cc1[N+](=O)[O-]	4	-16	1	7	-2
Cc1cccc(OCC(=O)Nc2cccc3cccnc23)c1C	6	-45*	5	.	1
Cc1ccc(CSc2nc(=O)c3c(n2C)NC(=O)CC3c2ccc(OC(C)C)cc2)cc1 (stereo not drawn)	-10	-27	46*	.	0
OCC1(CCOc2ccccc2)CCN(Cc2ccncc2)CC1	-8	32	0	1	-5
COc1ccc(-c2oc3cc(O)c(OC)c(O)c3c(=O)c2OC)cc1	-16	-30*	-1	8	-7
CN(C)c1cccc(-c2cc(Nc3ccc(C(C)(C)C)cc3)ncn2)c1	2	.	.	-55*	.
C/C(=N\NC(=O)c1nnn(-c2nonc2N)c1-c1ccc2c(c1)OCO2)c1ccccc1	-3	10	34*	-14	-2
COc1cc(OC)c(CN2CCc3c([nH]c4ccccc34)C2)cc1Br	-12	-49*	7	16	-9
O=C(CC(c1ccccc1)c1cc(Br)ccc1O)NCC1(c2ccccc2)CCCC1 (stereo not drawn)	30*	-26	3	.	-5
CC[C@]12c3[nH]c4cc(-c5ccco5)ccc4c3CCN1C(=O)[C@@H](CC(=O)NCCCOC)C[C@@H]2C(=O)N1CCN(C(=O)c2ccco2)CC1	43*	.	.	0	.
CC(C)n1cnc2c(N(C)c3ccccc3)nc(N(CCN(C)C)Cc3ccccc3)nc21	-44	-104*	28	-70*	0
Nc1nc(SCc2ccccc2)c2[nH]cnc2n1	0	0	3	5	-4
CN(C)c1ccc(N=NS(=O)(=O)O)cc1	-12	.	.	.	.
O=C1CSC(=S)N1/N=C/c1cc(Br)c(O)c(Br)c1	15	4	422*	9	0
COc1ccccc1NC(=O)CSc1nnc(-c2ccoc2C)n1C	15	-1	-1	5	8
O=C(NCCC(=O)N1CCN(c2ncccn2)CC1)c1ccccc1	2	-33*	1	26	-1
COc1ccc(-c2cn3cccnc3n2)cc1NC(=O)c1c(F)cccc1F	0	-35*	-1	.	-3
Cc1ccc(N2CCN(C(=O)NCc3noc4ccc(C)cc34)CC2)c(C)c1	4	-4	2	.	-4
CC(=O)c1ccc(OC2(C)CCN(Cc3ccc4ccccc4c3)C2)cc1 (stereo not drawn)	-26	.	.	-30	.
COc1c(F)cccc1C1=CC(=O)C[C@H](c2ccc(F)cc2)C1	0	.	.	6	.
c1ccc(Nc2nc(N3CCCCC3)nc(N3CCCCC3)n2)cc1	2	6	2	17	2

High-throughput results as filed in PubChem BioAssay.
